We go through 40 molecules from PubChem BioAssay (NCI).

Compounds without any hit were thinned out: in the full panel of roughly 83,000, 20% have a hit.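 Step 1: grow cells in 96-well plates. Step 2: add test compound at a single concentration. Step 3: incubate 48 h. Step 4: record percent growth.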 The source made the active and inactive calls. Rule for the calls: active = growth percent below 10; inactive = the rest.

The subject of one assay is NCI-H23 lung. Nature of the assay: NCI-60 one-dose screen, 48 h (100 = growth as untreated, 0 = no growth, -100 = all killed). Particulars: 10 µM unless noted.
In the case of `NNC(=S)N1N=C(c2cc3ccccc3o2)CC1c1c[nH]c2ccccc12` (stereo unspecified), the growth is 56.4% (inactive). On the same count and under the same terms, as for `O=C(/C=C1\C(=O)N(Cc2ccccc2)c2ccccc21)c1ccc(OCCN2CCCCC2)cc1`, the figure is 58.9% (inactive). The same measure, in the same setting: as for `COc1ccc(CN2C(=O)/C(=C\C(=O)c3ccc(OCCN4CCCC4)cc3)c3ccccc32)cc1`, the figure is 83.8% (inactive); as for `C[C@@H](c1ccc2c(c1)[nH]c1ccc(Cl)cc12)c1nc2ccccc2[nH]1`, 91.2% (inactive); as for `c1ccc(-c2cn3ccnc3c(-c3ccc4ncn(C5CCCCC5)c4c3)n2)cc1`, 54.7% (inactive). The same measure, in the same setting: the same measure for `C[C@@H](c1ccc2c(c1)[nH]c1ccc(Cl)cc12)c1nc2ccc(Cl)cc2[nH]1`: 85.6% (inactive). `COc1cc(CNC(=O)CCCC/C=C/C(C)C)ccc1OCc1nnc(Nc2ccccc2F)o1`: the growth was 63.8% (inactive). As to `Cc1c(CN(C)C)cc(C(C)C)cc1C(C)C`, the growth was 102% (inactive). Same read-out and setting: as for `O=S(=O)(O)c1ccc2c(c1)Sc1cc(S(=O)(=O)O)ccc1O2`, the figure is 109% (inactive); as for `COc1ccc(Cn2cc3c(c2-c2ccccc2)CCc2cnoc2-3)cc1N`, 20.5% (inactive). Still for that read-out and setting: the same measure for `COc1ccc(/C=C(/C(=O)N2CCN(c3ccc(C)cc3)CC2)c2cc(OC)c(OC)c(OC)c2)cc1N`: 38.1% (inactive); for `C=CCN(C)C`: 102% (inactive). Same read-out and setting: as for `CCNc1nnc(COc2ccc(CNC(=O)CCCC/C=C/C(C)C)cc2OC)o1`, the figure is 93.7% (inactive); as for `COc1ccc2oc(=O)cc(CN3C(=O)S/C(=C\c4ccc(Cl)cc4)C3=O)c2c1`, 90.9% (inactive). Regarding `CC(C)OC(=O)Nn1cnc2ccccc21`, the growth is 98.4% (inactive). Regarding `COc1ccc(Cn2cc3c(c2-c2ccc(OC)cc2)CCc2cnoc2-3)cc1`, the growth is 6.98% (active). Turning to `COc1cc(Cn2ccc3c2-c2oncc2CC3)cc(OC)c1`, the growth was 30.1% (inactive). On the same count and under the same terms, as for `COc1cccc(Cn2cc3c(c2)-c2oncc2CC3)c1`, the figure is 16.3% (inactive); as for `COc1ccc(C2=C/C(=C\c3ccc(Cl)cc3)C(=O)NN2C(=S)NN)cc1`, 92.5% (inactive); as for `COc1ccc(Cn2cc3c(c2)-c2oncc2CC3)cc1OC`, 16.9% (inactive). Still for that read-out and setting: the same measure for `COc1ccccc1Nc1nnc(COc2ccc(CNC(=O)CCCC/C=C/C(C)C)cc2OC)o1`: 92.2% (inactive); for `N=c1c2c(=O)n3c(nc2nc2sc4ccc(Cl)cc4n12)-c1ccccc1Sc1ccccc1-3`: 8.13% (active). The same measure, in the same setting: the same measure for `CCCC(=O)NNc1[nH]c(-c2cc(OC)c(OC)c(OC)c2)cc1C(=O)OCC`: 107% (inactive). Consider `COc1ccc(Cn2cc3c(c2-c2ccc(O)cc2)CCc2cnoc2-3)cc1`, for which the growth is 20.5% (inactive). Take `COc1ccc(OC)c(Cn2cc3c(c2-c2ccccc2)CCc2cnoc2-3)c1`: the growth is 60.8% (inactive). Still for that read-out and setting: the same measure for `CCCCCCCCCCCCCCCCCC1=NCCN1CS(=O)(=O)O`: 87.5% (inactive).

A further assay relates to NCI-H226 lung. The description is as above. The settings on record: 10 µM unless noted.
In the case of `COc1ccc(/C=C(/C(=O)N2CCCCC2)c2cc(OC)c(OC)c(OC)c2)cc1`, the growth is 94.8% (inactive). For `COc1ccc(OC)c(Cn2cc3c(c2)-c2oncc2CC3)c1`, the growth is 70.2% (inactive).

`COc1ccc(CN2C(=O)/C(=C\C(=O)c3ccc(OCCN4CCCCC4)cc3)c3ccccc32)cc1`: the growth was 89.6% (inactive). On the same count and under the same terms, the same measure for `COc1ccc(/C=C2\SC(=O)N(Cc3cc(=O)oc4ccc(OC)cc34)C2=O)cc1`: 67.9% (inactive); for `O=c1oc2ccc3ccccc3c2cc1-c1ccnc2[nH]c(=S)[nH]c(=O)c12`: 94.5% (inactive). Same read-out and setting: the same measure for `O=C(O)c1occ(Cl)c1Cl`: 114% (inactive); for `COc1ccc(Cn2cc3c(c2-c2ccccc2)CCc2cnoc2-3)cc1OC`: 57.3% (inactive); for `CCCCN(CCCC)CC(O)CN(CC)CC` (stereo unspecified): 96.3% (inactive). On the same count and under the same terms, the same measure for `O=C(/C=C/c1c[nH]c2ccccc12)c1cc2ccccc2o1`: 100% (inactive); for `COc1ccc2sc(-n3nc4nc5n(c(=O)c4c3N)-c3ccccc3Sc3ccccc3-5)nc2c1`: 81.4% (inactive). Consider `CCOC(=O)NNc1[nH]c(-c2ccc(OC)cc2)cc1C#N`, for which the growth was 101% (inactive). On the same count and under the same terms, as for `COc1ccc(-c2cn3ccnc3c(-c3ccc4ncn(C5CCCCC5)c4c3)n2)cc1`, the figure is 64.1% (inactive).

Regarding `CCOC(=O)C1=NN(c2ccccc2)C2=NC(=O)/C(=C\c3cn(-c4ccccc4)nc3-c3cc4ccccc4o3)C(=O)N12`, the growth is 84.7% (inactive). On the same count and under the same terms, the same measure for `O=C(/C=C1\C(=O)N(Cc2ccc([N+](=O)[O-])cc2)c2ccccc21)c1ccc(OCCN2CCCCC2)cc1`: -41.1% (active); for `NNC(=S)N1N=C(c2cc3ccccc3o2)CC1c1c[nH]c2ccccc12` (stereo unspecified): 69.7% (inactive).

For `O=C(/C=C1\C(=O)N(Cc2ccccc2)c2ccccc21)c1ccc(OCCN2CCCCC2)cc1`, the growth was 84.6% (inactive). Same read-out and setting: as for `COc1ccc(CN2C(=O)/C(=C\C(=O)c3ccc(OCCN4CCCC4)cc3)c3ccccc32)cc1`, the figure is 87.8% (inactive).

Take `C[C@@H](c1ccc2c(c1)[nH]c1ccc(Cl)cc12)c1nc2ccccc2[nH]1`: the growth is 95.3% (inactive). As for `c1ccc(-c2cn3ccnc3c(-c3ccc4ncn(C5CCCCC5)c4c3)n2)cc1`, the growth was 66.1% (inactive). Same read-out and setting: the same measure for `C[C@@H](c1ccc2c(c1)[nH]c1ccc(Cl)cc12)c1nc2ccc(Cl)cc2[nH]1`: 101% (inactive); for `COc1cc(CNC(=O)CCCC/C=C/C(C)C)ccc1OCc1nnc(Nc2ccccc2F)o1`: 64.5% (inactive); for `Cc1c(CN(C)C)cc(C(C)C)cc1C(C)C`: 93.5% (inactive). On the same count and under the same terms, the same measure for `O=S(=O)(O)c1ccc2c(c1)Sc1cc(S(=O)(=O)O)ccc1O2`: 118% (inactive); for `COc1ccc(Cn2cc3c(c2-c2ccccc2)CCc2cnoc2-3)cc1N`: 13% (inactive).

Take `COc1ccc(/C=C(/C(=O)N2CCN(c3ccc(C)cc3)CC2)c2cc(OC)c(OC)c(OC)c2)cc1N`: the growth was 98.3% (inactive). The same measure, in the same setting: as for `C=CCN(C)C`, the figure is 97.3% (inactive).

As to `CCNc1nnc(COc2ccc(CNC(=O)CCCC/C=C/C(C)C)cc2OC)o1`, the growth was 101% (inactive). As to `COc1ccc2oc(=O)cc(CN3C(=O)S/C(=C\c4ccc(Cl)cc4)C3=O)c2c1`, the growth is 92.3% (inactive). Same read-out and setting: the same measure for `CC(C)OC(=O)Nn1cnc2ccccc21`: 106% (inactive); for `COc1ccc(Cn2cc3c(c2-c2ccc(OC)cc2)CCc2cnoc2-3)cc1`: 9.5% (active). Regarding `COc1cc(Cn2ccc3c2-c2oncc2CC3)cc(OC)c1`, the growth was 67.4% (inactive). As for `COc1cccc(Cn2cc3c(c2)-c2oncc2CC3)c1`, the growth was 13.8% (inactive). Still for that read-out and setting: the same measure for `COc1ccc(C2=C/C(=C\c3ccc(Cl)cc3)C(=O)NN2C(=S)NN)cc1`: 87.6% (inactive).

Turning to `COc1ccc(Cn2cc3c(c2)-c2oncc2CC3)cc1OC`, the growth is 31.4% (inactive). The same measure, in the same setting: as for `COc1ccccc1Nc1nnc(COc2ccc(CNC(=O)CCCC/C=C/C(C)C)cc2OC)o1`, the figure is 79.7% (inactive). As to `N=c1c2c(=O)n3c(nc2nc2sc4ccc(Cl)cc4n12)-c1ccccc1Sc1ccccc1-3`, the growth was 29.1% (inactive). Still for that read-out and setting: the same measure for `CCCC(=O)NNc1[nH]c(-c2cc(OC)c(OC)c(OC)c2)cc1C(=O)OCC`: 103% (inactive); for `COc1ccc(Cn2cc3c(c2-c2ccc(O)cc2)CCc2cnoc2-3)cc1`: 24.1% (inactive). The same measure, in the same setting: the same measure for `COc1ccc(OC)c(Cn2cc3c(c2-c2ccccc2)CCc2cnoc2-3)c1`: 78.8% (inactive).

As for `CCCCCCCCCCCCCCCCCC1=NCCN1CS(=O)(=O)O`, the growth is 87.5% (inactive).
